Screening results from PubChem.
TEAD-YAP block = TEAD-YAP interaction inhibition. 640,000 tested, 1.4% active. inhibition, % at 9.12 µM. HEK-TIYL cells, TEAD-Gal4/YAP UAS-luciferase luminescence; in the data active means inhibition above about 32%;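 further: 0% = median of test compound wells and 100% = reference inhibitor wells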
FBW7 act = activators of human E3 ligase FBW7; AlphaScreen FBW7–phospho-cyclin E peptide binding, activator screen; normalized activity (activation), % at 26.1 µM; Q969H0; 650,000 tested, 0.13% active; AID 1259310; in the data active means normalized activity above about 1.9%;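 further: purified mutant Fbw7 with reduced substrate affinity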
MITF primary = human MITF inhibition, primary screen; O75030; AlphaScreen MITF homodimerization, bead proximity signal; inhibition, % at 2.6 µM; 650,000 tested, 0.91% active; AID 1259374; in the data active means inhibition above about 50%;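 further: 0% = vehicle wells with protein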
Target sequence (O75030 whole entry, looked up): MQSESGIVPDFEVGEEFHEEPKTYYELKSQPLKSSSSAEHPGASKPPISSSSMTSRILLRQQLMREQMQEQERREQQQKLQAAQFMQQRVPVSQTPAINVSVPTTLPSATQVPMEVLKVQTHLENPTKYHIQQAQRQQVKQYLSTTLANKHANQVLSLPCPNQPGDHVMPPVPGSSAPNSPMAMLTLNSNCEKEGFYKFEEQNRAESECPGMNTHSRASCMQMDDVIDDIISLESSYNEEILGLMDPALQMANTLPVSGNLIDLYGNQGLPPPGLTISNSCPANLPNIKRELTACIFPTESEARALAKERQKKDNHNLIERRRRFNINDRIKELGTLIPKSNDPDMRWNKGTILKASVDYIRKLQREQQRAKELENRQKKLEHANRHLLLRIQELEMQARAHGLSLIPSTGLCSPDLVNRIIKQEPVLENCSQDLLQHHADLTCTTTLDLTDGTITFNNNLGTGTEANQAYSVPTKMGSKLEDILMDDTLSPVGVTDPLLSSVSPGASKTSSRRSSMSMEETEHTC
GPR151 ag = activators of human GPR151; 650,000 tested, 1% active; Q8TDV0; PathHunter beta-arrestin GPR151 cells, luminescence; activation, % at 11.2 µM; in the data active means activation above about 4.9%;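 further: 0% = median of compound wells and 100% = cells with positive control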
* marks the source's active call; other numbers are inactive results; ! = not confirmed by another sample. A selection: hits, their analogues and other compounds. The true share with any hit is near 3.4%.

SMILES	TEAD-YAP block	FBW7 act	MITF primary	GPR151 ag
Cc1c(C(=O)N2CCN(Cc3ccccc3)CC2)sc2ncnc(N3CCN(c4ccccn4)CC3)c12	37*	0	-10	3
CC(C)(C)NCCCOc1ccc(Cl)cc1	7	0	15	0
CC(C)Oc1cc(O)c2c(=O)c(-c3ccc(O)cc3)coc2c1	57*	0	3	0
CCOCCOc1cccc(C(=O)Nc2ccc3ccccc3c2)c1	39*	1	10	-3
O=C(Nc1cccc(F)c1)c1ccc(Cl)c([N+](=O)[O-])c1	13	0	2	2
OCC1CCCN1c1nc(NCCc2ccc(O)cc2)c2ncn(-c3ccccc3)c2n1 (centres undefined)	43*	0	3	-1
Nc1c(C(=O)N2CCOCC2)sc2nc3c(cc12)CCCCC3	87*	0	0	-9
O=C(Nc1ccc(N2CCOCC2)cc1)c1cccc(Cl)n1	60*	0	12	-11
C=CCOc1ccc(C(=O)Nc2ccc(S(=O)(=O)N3CC(C)OC(C)C3)cc2)cc1 (centres undefined)	39*	0	19	-1
CC(C)CNS(=O)(=O)c1ccc(CCC(=O)N2CCN(c3ccc(F)cc3)CC2)cc1	40*	0	1	0
OCc1ccc(-c2cnn3c(N4CCOCC4)ccnc23)cc1	42*	0	20	1
Cc1cc(C)n(-c2cc(N3CCN(S(=O)(=O)Cc4ccccc4)CC3)nc(C)n2)n1	3	0	1	1
Oc1cccnc1NC(c1ccccc1F)c1ccc2cccnc2c1O (centres undefined)	36*	0	45	1
COc1cccc(N=c2c([N+](=O)[O-])nn(-c3ccc(Cl)cc3)n2O)c1	10	0	2	0
CCOc1ccc(NC(=O)CNC(=O)c2ccccc2)cc1	-25	0	7	-1
C[C@]12CCCCC1CCC1C2CC[C@]2(C)C(N)CCC12 (some centres undefined)	-10	0	-2	2
c1ccc(Nc2ncnc3nc(-c4ccc(N5CCOCC5)nc4)[nH]c23)cc1	54*	0	26	2
c1ccc(Nc2nc(NCCN3CCOCC3)c3ncn(C4CCCCC4)c3n2)cc1	16	0	6	0
Nc1nc(NCc2cccc(C(F)(F)F)c2)cc(Nc2cnccn2)n1	56*	1	4	-1
O=C1c2ccccc2C(=O)N1/N=C/c1ccc(O)c(O)c1O	-5	0	92*	1
O=[N+]([O-])c1ccc(Cl)c(S(=O)(=O)N2CCN(Cc3ccccc3)CC2)c1	7	0	13	1
Cc1nc(CC(=O)N2CCCC(CCC(=O)NCc3ccccc3F)C2)cs1 (centres undefined)	-19	0	-5	-1
CCOc1cc(C(NC(C)=O)c2cc([N+](=O)[O-])c3cccnc3c2O)ccc1O (centres undefined)	6	0	85*	0
N[C@H](Cc1ccc(Cl)cc1)c1nc2ccc(-c3cn[nH]c3)cc2c(=O)[nH]1	94*	-1	11	-1
C[C@@H](c1ccccc1)n1c(=O)[nH]c2ncc(-c3ccc(C(=O)N4CCOCC4)cc3)nc21	-8	2.0*	12	1
SMILES	TEAD-YAP block	FBW7 act	MITF primary	GPR151 ag
COc1cc(CO)ccc1OCC(=O)NC(C)(C)C	-7	0	-3	2
CCOc1ccc2nc(N3CCC(C(=O)Nc4ccc(OC)cc4)CC3)sc2c1	9	0	8	2
CCOC(=O)c1cnc2c(OC)cccc2c1NCCOC	42*	0	0	-1
O=C(CN1CCN(c2ccccc2F)CC1)Nc1cc(C(F)(F)F)ccc1Cl	-1	0	4	0
COc1ccccc1-n1c(SCC(=O)Nc2nccs2)nnc1-c1cccnc1	56*	0	0	0
CC(=O)CCCC(C)CCCC(C)CCCC(C)C (centres undefined)	-6	0	-1	2
COC(=O)CSC1=C(C#N)C(c2cccc(Cl)c2)CC(=O)N1 (centres undefined)	57*	0	-3	0
Cc1cccc(C(=O)O/N=C(\N)c2ccccn2)c1	82*	0	13	-8
CCN1/C(=C/c2ccc3ccccc3[n+]2CC)Sc2ccc(OC)cc21	90*	0	18	1
COc1cc(-c2ccc(NC(=O)Nc3ccccc3C)c(OC)c2)ccc1NC(=O)Nc1ccccc1C	45*	0	14	-2
c1ccc(-n2cnc3c(NC4CC4)nc(Nc4ccncc4)nc32)cc1	38*	0	10	2
Cc1c(C(=O)O)[nH]c2c1C(=O)CC(c1ccccc1)C2 (centres undefined)	11	0	8	0
COc1cccc(NC(=O)CSc2nc(NCCc3ccccc3)c3ccccc3n2)c1	-1	0	5	1
COc1ccc2c(c1)c(=O)oc1cc(OCC(=O)N(C)c3ccccc3)ccc12	0	1	52*	0
Nc1ccccc1N=Cc1sc2ccccc2c1O	-32	0	23	-5
O=C1CCCN1CCCNc1nc(Nc2ccc(-n3ccnc3)cc2)nc2c1ncn2-c1ccsc1	61*	0	9	1
CCOC(=O)C1=CN(C(C)C)C=C(C(=O)OCC)C1c1ccccc1Br	-4	2.0*	-6	0
CC1(C)CC(=O)C=C(NNC(=O)COc2ccccc2)C1	5	1.9*!	15	-1
c1ccc(-n2cnc3c(NC4CC4)nc(N4CCOCC4)nc32)cc1	52*	0	-1	1
CC(=O)c1ccc(S(=O)(=O)Nc2ccc(S(=O)(=O)NCc3ccco3)cc2)cc1	11	0	20	-1
C=CCc1cc(C)ccc1OCCN1CCCC1	-2	0	11	2
CC1=C(C(=O)Nc2ccccc2C)C(c2ccccc2[N+](=O)[O-])n2ncnc2N1 (centres undefined)	1	1	9	2
O=C(NC1CCC1)c1cc(COc2cccc3cnccc23)on1	27	0	6	0
CCC(=O)Nc1nc(C)c(-c2csc(Nc3cc(OC)ccc3OC)n2)s1	6	0	16	0
COC(=O)/C=C\C(=O)Nc1ccc(Br)c(C)c1	47*	0	-3	1
SMILES	TEAD-YAP block	FBW7 act	MITF primary	GPR151 ag
Cc1cccc(OCC(=O)N(CCn2cccn2)c2nc3c(F)cccc3s2)c1	43*	0	8	1
CC(=O)Nc1ccnn1C1CCN(Cc2cccc(Oc3ccccc3)c2)CC1	-5	0	-17	0
NC(=O)c1c(NC(=O)CSc2nc(-c3ccccc3)cn2N)sc2c1CCC2	36*	0	-2	1
CCS(=O)(=O)c1ncc(Cl)c(C(=O)Nc2ccccc2Br)n1	36*	0	-2	0
O=C1CCCN1CCCNc1nc(Nc2ncccn2)nc2c1ncn2-c1ccccc1	3	0	-8	-1
CCN(CC)S(=O)(=O)c1cc(C(=O)Oc2cccc(NC(=O)c3ccccc3Cl)c2)ccc1C	55*	0	4	0
Cc1ccccc1NC(=O)c1ccc(F)c(S(=O)(=O)N2CCC(C)CC2)c1	0	0	3	-1
